Among the data in paper PMC7862700, “An all-to-all approach to the identification of sequence-specific readers for epigenetic DNA modifications on cytosine” are binding signal values, retold here.

Common to all, as to test: DAPPL (digital affinity profiling via proximity ligation, sequencing); 10 mM Tris-HCl pH 7.5, 50 mM NaCl, 1 mM DTT, 4% glycerol, room temperature, 30 min; GST-TFs on glutathione beads, 16-mer random dsDNA library, 0.1% formaldehyde crosslink after washing; high values mean tight binding
In one assay the target is T1, FEV (Homo sapiens, UniProt Q99581 1-238).
T1 sequence: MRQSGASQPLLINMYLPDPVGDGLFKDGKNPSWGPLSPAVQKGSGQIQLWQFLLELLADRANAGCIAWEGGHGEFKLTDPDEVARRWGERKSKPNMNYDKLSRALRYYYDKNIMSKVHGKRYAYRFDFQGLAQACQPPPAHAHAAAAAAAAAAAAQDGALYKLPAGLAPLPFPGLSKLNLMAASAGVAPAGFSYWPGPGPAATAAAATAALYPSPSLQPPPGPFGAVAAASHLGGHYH
The settings on record: protein: recombinant; tags: N-terminal GST; dsDNA, one strand shown. In outline: (§1)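 Pools were built from human transcription factors expressed in yeast as GST fusions, captured on glutathione beads and DNA-barcoded, along with a tag-only sample. Incubation with 200 nmole of a 16-mer random double-stranded DNA library lasted 30 min at room temperature in Tris/NaCl/DTT/glycerol buffer, and was followed by washing, 0.1% formaldehyde crosslinking, proximity ligation, PCR amplification and Illumina NextSeq500 sequencing. Binding signal is the quotient of each hexamer's read frequency for a factor and its frequency for the tag-only sample.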

Another assay has as its target ETV5 (Homo sapiens, UniProt P41161 1-510). The settings on record: protein: recombinant; tags: N-terminal GST; dsDNA, one strand shown. In outline: as §1
For another assay, the target named is HSF1 (Homo sapiens, UniProt Q00613 1-529). The settings on record: protein: recombinant; tags: N-terminal GST; chain copies: 3; dsDNA, one strand shown. The procedure, abridged:
as §1

A further assay concerns the target T2, SPIC (Homo sapiens, UniProt Q8N5J4 1-248).
T2 sequence: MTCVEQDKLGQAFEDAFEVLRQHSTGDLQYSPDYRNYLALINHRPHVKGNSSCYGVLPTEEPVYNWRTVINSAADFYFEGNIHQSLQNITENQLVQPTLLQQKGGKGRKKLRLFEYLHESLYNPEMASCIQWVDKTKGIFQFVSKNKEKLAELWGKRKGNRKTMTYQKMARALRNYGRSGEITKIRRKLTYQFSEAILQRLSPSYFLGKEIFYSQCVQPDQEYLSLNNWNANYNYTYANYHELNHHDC
Particulars: protein: recombinant; tags: N-terminal GST; dsDNA, one strand shown. In outline: as §1

The target in another assay is ELF4 (Homo sapiens, UniProt Q99607 1-663). Particulars: protein: recombinant; tags: N-terminal GST; dsDNA, one strand shown. In outline: as §1
Another assay has as its target T3, ELK4 (Homo sapiens, UniProt P28324-2 1-405).
T3 sequence: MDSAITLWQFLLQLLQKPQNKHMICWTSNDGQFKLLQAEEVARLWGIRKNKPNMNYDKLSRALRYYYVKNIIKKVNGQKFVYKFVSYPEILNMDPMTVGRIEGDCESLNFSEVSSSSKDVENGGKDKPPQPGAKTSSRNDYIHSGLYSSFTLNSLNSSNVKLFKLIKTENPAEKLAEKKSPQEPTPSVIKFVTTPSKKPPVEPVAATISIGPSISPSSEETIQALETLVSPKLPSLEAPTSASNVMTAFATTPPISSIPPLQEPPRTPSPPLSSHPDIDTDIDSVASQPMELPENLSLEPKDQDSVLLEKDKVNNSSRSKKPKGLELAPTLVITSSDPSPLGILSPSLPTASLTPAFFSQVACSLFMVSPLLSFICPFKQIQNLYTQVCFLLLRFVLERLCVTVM
Particulars: protein: recombinant; tags: N-terminal GST; dsDNA, one strand shown. The procedure, abridged:
as §1

A further assay addresses T4, ETV2 (Homo sapiens, UniProt O00321 1-342).
T4 sequence: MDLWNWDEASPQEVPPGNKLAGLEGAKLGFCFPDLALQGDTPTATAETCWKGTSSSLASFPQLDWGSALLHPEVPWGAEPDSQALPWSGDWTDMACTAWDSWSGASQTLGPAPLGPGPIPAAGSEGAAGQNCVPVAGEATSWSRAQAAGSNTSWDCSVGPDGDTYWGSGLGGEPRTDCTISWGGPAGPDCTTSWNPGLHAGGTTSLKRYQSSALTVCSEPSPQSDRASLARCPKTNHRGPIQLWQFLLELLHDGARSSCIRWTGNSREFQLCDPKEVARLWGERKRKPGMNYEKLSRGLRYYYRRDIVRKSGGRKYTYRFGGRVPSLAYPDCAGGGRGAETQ
The settings on record: protein: recombinant; tags: N-terminal GST; dsDNA, one strand shown. The procedure, abridged:
as §1

Another assay concerns the target T5, ELF3 (Homo sapiens, UniProt P78545 1-371).
T5 sequence: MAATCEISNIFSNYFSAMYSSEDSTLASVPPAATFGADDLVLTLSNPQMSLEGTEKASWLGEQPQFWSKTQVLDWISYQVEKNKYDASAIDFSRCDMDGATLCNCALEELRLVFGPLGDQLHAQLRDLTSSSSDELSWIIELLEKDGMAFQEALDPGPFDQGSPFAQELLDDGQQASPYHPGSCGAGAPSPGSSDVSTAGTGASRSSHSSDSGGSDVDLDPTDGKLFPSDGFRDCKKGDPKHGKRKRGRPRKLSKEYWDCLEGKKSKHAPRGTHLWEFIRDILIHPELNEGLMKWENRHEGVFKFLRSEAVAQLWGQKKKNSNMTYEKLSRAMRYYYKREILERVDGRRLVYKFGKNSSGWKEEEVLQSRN
The settings on record: protein: recombinant; tags: N-terminal GST; dsDNA, one strand shown. In outline:
as §1

Another assay has as its target CRX (Homo sapiens, UniProt O43186 1-299). Particulars: protein: recombinant; tags: N-terminal GST; dsDNA, one strand shown. In outline: as §1
The target in another assay is ETV1 (Homo sapiens, UniProt P50549 1-477). Particulars: protein: recombinant; tags: N-terminal GST; dsDNA, one strand shown. In outline: as §1
In the next assay the target is T6, ERF (Homo sapiens, UniProt P50548 1-548).
T6 sequence: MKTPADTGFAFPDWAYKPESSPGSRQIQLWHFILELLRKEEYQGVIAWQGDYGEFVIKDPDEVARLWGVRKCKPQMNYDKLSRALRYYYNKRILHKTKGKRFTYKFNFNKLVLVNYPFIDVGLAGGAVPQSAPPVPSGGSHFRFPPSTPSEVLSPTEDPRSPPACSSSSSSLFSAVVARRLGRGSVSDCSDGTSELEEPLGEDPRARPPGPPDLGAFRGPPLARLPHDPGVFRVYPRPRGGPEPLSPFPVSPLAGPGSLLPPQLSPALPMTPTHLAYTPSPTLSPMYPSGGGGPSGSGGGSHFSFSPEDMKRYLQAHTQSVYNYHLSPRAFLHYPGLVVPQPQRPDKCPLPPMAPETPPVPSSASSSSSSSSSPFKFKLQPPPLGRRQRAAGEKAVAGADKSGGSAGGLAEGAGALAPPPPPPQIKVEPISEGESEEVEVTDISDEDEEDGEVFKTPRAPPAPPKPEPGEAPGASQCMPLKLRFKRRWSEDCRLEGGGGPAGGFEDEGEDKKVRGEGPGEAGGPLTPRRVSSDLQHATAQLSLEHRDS
Particulars: protein: recombinant; tags: N-terminal GST; dsDNA, one strand shown. In outline: as §1

The next assay addresses T7, ETV3L (Homo sapiens, UniProt Q6ZN32 1-361).
T7 sequence: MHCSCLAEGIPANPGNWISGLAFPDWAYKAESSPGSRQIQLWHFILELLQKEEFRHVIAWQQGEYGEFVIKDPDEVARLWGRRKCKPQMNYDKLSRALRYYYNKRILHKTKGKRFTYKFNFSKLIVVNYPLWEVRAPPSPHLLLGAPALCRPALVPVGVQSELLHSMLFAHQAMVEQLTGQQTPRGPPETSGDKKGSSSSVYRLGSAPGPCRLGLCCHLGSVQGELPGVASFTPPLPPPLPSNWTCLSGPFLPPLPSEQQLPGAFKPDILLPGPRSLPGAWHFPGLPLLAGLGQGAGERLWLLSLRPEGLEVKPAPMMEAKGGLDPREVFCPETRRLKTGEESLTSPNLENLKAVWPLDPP
The settings on record: protein: recombinant; tags: N-terminal GST; dsDNA, one strand shown. The procedure, abridged:
as §1

The target in the next assay is T8, ETS2 (Homo sapiens, UniProt P15036 1-469).
T8 sequence: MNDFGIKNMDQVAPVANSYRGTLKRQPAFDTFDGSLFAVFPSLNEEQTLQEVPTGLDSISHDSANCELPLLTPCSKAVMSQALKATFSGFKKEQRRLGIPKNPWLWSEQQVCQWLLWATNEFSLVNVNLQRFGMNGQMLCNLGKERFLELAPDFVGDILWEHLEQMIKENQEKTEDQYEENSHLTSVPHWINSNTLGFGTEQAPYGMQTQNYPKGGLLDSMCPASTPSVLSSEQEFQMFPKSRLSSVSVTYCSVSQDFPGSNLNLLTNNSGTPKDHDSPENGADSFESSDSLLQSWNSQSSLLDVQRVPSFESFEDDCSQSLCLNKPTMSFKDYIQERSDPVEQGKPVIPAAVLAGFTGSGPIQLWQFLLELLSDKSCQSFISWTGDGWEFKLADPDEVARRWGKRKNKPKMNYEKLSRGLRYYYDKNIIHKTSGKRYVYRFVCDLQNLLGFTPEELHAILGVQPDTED
The settings on record: protein: recombinant; tags: N-terminal GST; dsDNA, one strand shown. In outline: as §1

The target of another assay is T9, SPDEF (Homo sapiens, UniProt O95238 1-335).
T9 sequence: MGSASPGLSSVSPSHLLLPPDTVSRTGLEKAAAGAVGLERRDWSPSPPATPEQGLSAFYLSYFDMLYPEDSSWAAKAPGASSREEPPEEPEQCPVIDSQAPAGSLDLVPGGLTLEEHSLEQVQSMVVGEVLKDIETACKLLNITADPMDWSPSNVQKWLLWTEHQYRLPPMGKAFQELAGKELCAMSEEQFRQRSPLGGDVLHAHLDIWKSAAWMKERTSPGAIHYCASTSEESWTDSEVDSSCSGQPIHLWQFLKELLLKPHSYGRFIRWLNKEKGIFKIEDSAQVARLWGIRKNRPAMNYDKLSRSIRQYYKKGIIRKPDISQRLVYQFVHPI
The settings on record: protein: recombinant; tags: N-terminal GST; dsDNA, one strand shown. The procedure, abridged: as §1

Another assay has as its target T10, ETV7 (Homo sapiens, UniProt Q9Y603 1-341).
T10 sequence: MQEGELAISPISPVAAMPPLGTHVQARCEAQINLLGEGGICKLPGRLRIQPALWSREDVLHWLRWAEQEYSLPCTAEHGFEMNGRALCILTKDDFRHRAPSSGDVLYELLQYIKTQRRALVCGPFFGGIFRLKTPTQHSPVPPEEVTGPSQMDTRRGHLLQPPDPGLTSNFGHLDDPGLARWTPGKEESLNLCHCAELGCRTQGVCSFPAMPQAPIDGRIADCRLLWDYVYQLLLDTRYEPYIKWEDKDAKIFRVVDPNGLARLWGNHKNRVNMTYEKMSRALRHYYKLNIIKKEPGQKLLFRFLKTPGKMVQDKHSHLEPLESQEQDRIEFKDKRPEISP
The settings on record: protein: recombinant; tags: N-terminal GST; dsDNA, one strand shown. In outline: as §1

A further assay concerns the target T11, ELF5 (Homo sapiens, UniProt Q9UKW6-2 1-255).
T11 sequence: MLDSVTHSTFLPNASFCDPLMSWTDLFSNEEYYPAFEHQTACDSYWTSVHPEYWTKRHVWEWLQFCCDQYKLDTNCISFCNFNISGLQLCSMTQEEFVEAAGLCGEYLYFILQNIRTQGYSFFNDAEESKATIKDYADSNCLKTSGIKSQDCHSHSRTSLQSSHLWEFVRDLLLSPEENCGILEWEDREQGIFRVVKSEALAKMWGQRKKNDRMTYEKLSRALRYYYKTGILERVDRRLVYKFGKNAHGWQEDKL
Particulars: protein: recombinant; tags: N-terminal GST; dsDNA, one strand shown. In outline:
as §1

For a further assay, the target named is T12, ETV3 (Homo sapiens, UniProt P41162-2 1-143).
T12 sequence: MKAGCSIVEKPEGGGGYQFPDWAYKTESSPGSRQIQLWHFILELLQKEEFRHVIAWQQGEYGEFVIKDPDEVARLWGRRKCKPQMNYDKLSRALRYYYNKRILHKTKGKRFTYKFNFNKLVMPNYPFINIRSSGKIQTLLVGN
The settings on record: protein: recombinant; tags: N-terminal GST; dsDNA, one strand shown. In outline:
as §1

For a further assay, the target named is ETV6 (Homo sapiens, UniProt P41212 1-452). Particulars: protein: recombinant; tags: N-terminal GST; dsDNA, one strand shown. The procedure, abridged: as §1
Chain of ETV6 (P41212 whole entry): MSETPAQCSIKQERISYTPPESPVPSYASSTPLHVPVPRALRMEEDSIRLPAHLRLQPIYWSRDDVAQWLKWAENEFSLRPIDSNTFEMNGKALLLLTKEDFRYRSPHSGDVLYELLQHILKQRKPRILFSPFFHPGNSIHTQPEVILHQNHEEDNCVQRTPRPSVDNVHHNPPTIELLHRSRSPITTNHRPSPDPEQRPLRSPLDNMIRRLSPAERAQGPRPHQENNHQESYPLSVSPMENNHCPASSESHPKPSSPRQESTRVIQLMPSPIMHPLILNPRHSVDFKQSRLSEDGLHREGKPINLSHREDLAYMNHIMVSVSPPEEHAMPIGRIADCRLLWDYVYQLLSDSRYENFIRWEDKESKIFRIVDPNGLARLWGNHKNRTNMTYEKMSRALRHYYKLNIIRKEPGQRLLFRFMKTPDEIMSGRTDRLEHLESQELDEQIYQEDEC

Chain of CRX (O43186 whole entry): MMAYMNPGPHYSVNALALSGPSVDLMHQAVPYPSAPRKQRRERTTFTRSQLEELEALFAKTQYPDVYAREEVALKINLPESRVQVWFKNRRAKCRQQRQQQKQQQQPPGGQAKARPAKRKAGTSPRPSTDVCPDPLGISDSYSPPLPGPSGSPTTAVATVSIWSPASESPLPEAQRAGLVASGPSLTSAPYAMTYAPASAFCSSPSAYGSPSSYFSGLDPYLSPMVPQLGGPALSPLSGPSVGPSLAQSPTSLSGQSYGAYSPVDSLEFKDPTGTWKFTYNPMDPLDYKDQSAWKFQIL
Chain of ETV1 (P50549 whole entry): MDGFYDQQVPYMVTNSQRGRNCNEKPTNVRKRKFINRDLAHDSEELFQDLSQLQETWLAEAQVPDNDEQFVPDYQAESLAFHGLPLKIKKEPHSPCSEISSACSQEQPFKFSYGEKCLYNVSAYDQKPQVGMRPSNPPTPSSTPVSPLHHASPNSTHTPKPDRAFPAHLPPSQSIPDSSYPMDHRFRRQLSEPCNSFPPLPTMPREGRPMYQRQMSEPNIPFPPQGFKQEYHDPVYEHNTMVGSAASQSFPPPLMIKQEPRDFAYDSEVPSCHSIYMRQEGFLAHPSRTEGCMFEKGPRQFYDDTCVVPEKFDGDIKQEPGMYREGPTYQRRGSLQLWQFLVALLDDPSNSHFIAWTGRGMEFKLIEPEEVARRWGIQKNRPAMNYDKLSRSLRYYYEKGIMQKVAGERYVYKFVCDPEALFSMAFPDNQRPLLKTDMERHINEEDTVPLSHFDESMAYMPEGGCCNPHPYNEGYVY
Chain of ETV5 (P41161 whole entry): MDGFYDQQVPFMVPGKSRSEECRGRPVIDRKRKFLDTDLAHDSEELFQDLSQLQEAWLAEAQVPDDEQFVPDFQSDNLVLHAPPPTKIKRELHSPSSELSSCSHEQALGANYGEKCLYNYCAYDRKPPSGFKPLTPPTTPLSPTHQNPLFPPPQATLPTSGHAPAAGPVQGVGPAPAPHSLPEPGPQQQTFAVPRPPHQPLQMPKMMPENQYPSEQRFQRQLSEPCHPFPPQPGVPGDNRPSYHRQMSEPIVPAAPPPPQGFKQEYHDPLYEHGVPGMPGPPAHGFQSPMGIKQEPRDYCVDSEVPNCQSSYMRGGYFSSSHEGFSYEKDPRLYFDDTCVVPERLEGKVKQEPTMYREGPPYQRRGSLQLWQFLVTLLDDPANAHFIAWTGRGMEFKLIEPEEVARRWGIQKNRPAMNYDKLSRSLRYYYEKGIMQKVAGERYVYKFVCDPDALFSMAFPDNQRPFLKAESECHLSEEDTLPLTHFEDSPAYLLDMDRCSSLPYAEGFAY
Chain of HSF1 (Q00613 whole entry): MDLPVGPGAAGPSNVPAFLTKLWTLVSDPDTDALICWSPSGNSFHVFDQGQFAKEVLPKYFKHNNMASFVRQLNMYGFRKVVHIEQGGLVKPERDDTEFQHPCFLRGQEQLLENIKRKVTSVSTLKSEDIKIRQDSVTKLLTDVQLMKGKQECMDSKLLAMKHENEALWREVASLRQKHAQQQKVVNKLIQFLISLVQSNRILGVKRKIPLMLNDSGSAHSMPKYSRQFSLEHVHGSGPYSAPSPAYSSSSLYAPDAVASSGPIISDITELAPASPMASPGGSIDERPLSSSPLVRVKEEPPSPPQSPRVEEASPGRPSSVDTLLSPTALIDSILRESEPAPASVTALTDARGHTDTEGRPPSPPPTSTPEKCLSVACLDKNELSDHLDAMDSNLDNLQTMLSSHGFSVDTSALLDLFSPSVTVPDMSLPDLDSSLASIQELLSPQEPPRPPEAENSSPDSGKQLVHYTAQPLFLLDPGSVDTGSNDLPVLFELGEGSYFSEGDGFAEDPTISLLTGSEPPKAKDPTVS
Chain of ELF4 (Q99607 whole entry): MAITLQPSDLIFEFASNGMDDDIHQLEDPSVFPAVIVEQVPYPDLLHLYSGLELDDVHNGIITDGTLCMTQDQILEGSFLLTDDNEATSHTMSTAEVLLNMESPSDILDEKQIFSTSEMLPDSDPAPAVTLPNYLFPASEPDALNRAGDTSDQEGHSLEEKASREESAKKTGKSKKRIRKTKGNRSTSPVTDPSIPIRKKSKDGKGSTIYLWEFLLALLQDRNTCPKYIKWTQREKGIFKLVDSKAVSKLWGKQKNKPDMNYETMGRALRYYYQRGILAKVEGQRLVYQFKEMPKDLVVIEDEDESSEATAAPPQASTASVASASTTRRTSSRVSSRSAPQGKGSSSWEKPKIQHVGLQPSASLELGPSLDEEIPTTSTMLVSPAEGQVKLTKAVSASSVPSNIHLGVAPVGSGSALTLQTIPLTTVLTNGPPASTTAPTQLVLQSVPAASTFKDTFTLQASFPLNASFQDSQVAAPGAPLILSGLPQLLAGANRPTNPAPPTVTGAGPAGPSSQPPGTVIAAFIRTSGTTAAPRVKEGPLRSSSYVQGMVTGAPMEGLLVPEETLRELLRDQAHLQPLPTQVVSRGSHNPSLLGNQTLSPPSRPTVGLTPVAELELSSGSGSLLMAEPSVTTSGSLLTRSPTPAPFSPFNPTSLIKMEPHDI

ATTTAC: the binding signal with FEV was 1.3 fold enrichment (6-mer frequency, TF over GST control); with ETV5 it was 1.33 fold enrichment (6-mer frequency, TF over GST control); with HSF1 it was 1.38 fold enrichment (6-mer frequency, TF over GST control); with SPIC it was 1.2 fold enrichment (6-mer frequency, TF over GST control); with ELF4, 1.33 fold enrichment (6-mer frequency, TF over GST control); with ELK4, 1.23 fold enrichment (6-mer frequency, TF over GST control). The binding signal with ETV2 was 1.16 fold enrichment (6-mer frequency, TF over GST control); with ELF3 it was 1.27 fold enrichment (6-mer frequency, TF over GST control); in the assay with CRX it was 1.75 fold enrichment (6-mer frequency, TF over GST control); with ETV1, 1.22 fold enrichment (6-mer frequency, TF over GST control); with ERF, 1.27 fold enrichment (6-mer frequency, TF over GST control); with ETV3L, 1.18 fold enrichment (6-mer frequency, TF over GST control). The binding signal was 1.28 fold enrichment (6-mer frequency, TF over GST control) with ETS2; 1.21 fold enrichment (6-mer frequency, TF over GST control) with SPDEF; 1.28 fold enrichment (6-mer frequency, TF over GST control) with ETV7; 1.25 fold enrichment (6-mer frequency, TF over GST control) in the assay with ELF5; 1.29 fold enrichment (6-mer frequency, TF over GST control) with ETV3; 1.18 fold enrichment (6-mer frequency, TF over GST control) in the assay with ETV6.
